A selection: hits, their analogues and other compounds. The true share with any hit is near 19%.
TDP1 cell noCPT = qHTS for Inhibitors of human tyrosyl-DNA phosphodiesterase 1 (TDP1): qHTS in cells in absence of CPT; DT40 Tdp1-/- hTDP1 cells, no CPT, ATP luminescence, 48 h; Potency, µM (doses to about 46.2 µM), without a hit: top-dose activity change, negative = growth inhibition, actives largely listed as inhibitors; 15% of 420,000 active; AID 686978, 2013; note: potency is the fitted concentration of half-maximal effect; nearly all actives have a fitted effect of over 55% in size
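Growth of hTDP1-complemented DT40 Tdp1-knockout cells is measured by ATP luminescence after at least 48 hr compound exposure at 37 °C, with DMSO substituting for the 20 nM CPT used in the parallel screen.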
HT1080-NT tox = kills 2HG-producing HT-1080-NT fibrosarcoma cells | HT-1080-NT fibrosarcoma viability, CellTiter-Glo ATP luminescence, 48 h | Potency, µM (doses to about 46.1 µM), for inactives: top-dose activity, negative = less viability, most hits filed as cytotoxic | 1.6% of 360,000 active;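 note: NT is the 2HG producing partner of a matched IDH1 knockdown line; potency is the fitted concentration of half-maximal effect; 0% = DMSO-treated cells and -100% = media-only wells without cells; nearly all actives have a fitted effect of over 55% in size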
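HT-1080-NT; 750 cells/well; 5% FBS RPMI; 48 h compound, 37 degrees C; CellTiter-Glo luminescence; curve fitting and curve-class assignment.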
HT1080 IDH1KD tx = toxicity to HT-1080 IDH1 knockdown cells (counter line); HT-1080 IDH1 knockdown viability, ATP luminescence, 48 h; 2% of 360,000 active; Potency, µM (titrated, usually from 46.1 µM), for inactives: top-dose activity, negative = toxicity, actives largely listed as cytotoxic;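 note: potency is the fitted concentration of half-maximal effect; 0% = DMSO wells and -100% = cell-free medium wells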
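After a 2 h attachment period, IDH1KD HT-1080 cells took pin-transferred compound for 48 h at 37 °C; ATP-based luminescence after 10 min room-temperature reagent incubation reported viability.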
IL-1B inflam inh = inflammasome signaling inhibition, IL-1 beta readout; 4.7% of 360,000 active; activity change, % at 57.5 µM; THP-1 LPS/ATP IL-1B secretion, AlphaLISA, 16 h; stronger effect = lower value; in the data active = activity change below about -50%; inconclusive = mostly about -30% to -49%
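THP-1 cells pretreated 1 hr with compounds (up to 57.5 uM final), then stimulated with LPS (250 ng/mL final) plus ATP (1.25 mM final); secreted IL-1B measured by AlphaLISA after 16 hr, decreased signal indicating inhibition.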
DT40 TDP1 CPT = DT40-hTDP1 cell growth loss with CPT; chicken DT40 Tdp1-/-;hTDP1 cells + 20 nM CPT, ATP luminescence, 48 h; Potency, µM (top dose mostly 46.2 µM), without a hit: at the top dose activity change, negative = growth inhibition, hits mostly inhibitors; 12% of 420,000 active; AID 686979; note: potency is the fitted concentration of half-maximal effect; nearly all actives have a fitted effect of over 55% in size
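Chicken DT40 Tdp1-/- cells stably complemented with human TDP1 were seeded at 400 cells/well in medium containing 20 nM camptothecin, exposed to pin-transferred compounds, and grown at 37 °C for at least 48 hr. Viability was read as ATP luminescence.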
* = called active by the depositor; ? = inconclusive; / = no result given; [ ] = dose if it differs, or a comment. Unless noted, calls come from the whole dose curve; as a rule, active = well fitted curve in the direction sought with a large enough effect; inconclusive = small, poorly fitted or top-dose-only effect, or another doubt; inactive = no such curve, though single readings can be large; an effect the other way counts as inactive or inconclusive. Unless noted, % is set by controls: 0 for no effect and ±100 for the full control effect.

SMILES	TDP1 cell noCPT	HT1080-NT tox	HT1080 IDH1KD tx	IL-1B inflam inh	DT40 TDP1 CPT
CCCCNC(=O)c1ccc2c(c1)N(Cc1ccc(F)cc1)C(=O)c1ccccc1S2=O (stereo not drawn)	18µM*	/	/	/	23µM*
Cc1ccc(Cl)cc1Nc1sc(C(=O)c2ccc(F)cc2)c(N)c1S(C)(=O)=O	?	/	/	/	16µM*
COc1cc(OC)c(OC)cc1CNCCCSc1nnnn1C	-9%	/	/	/	-2%
COc1ccc(NC(=O)CNS(=O)(=O)c2cccc3nonc23)c(OC)c1	-6%	2%	14%	-20	-13%
Cc1cc(C[n+]2ccsc2N)c2ncccc2c1	?	-23%	8%	-9	?
CCOc1ccc(-c2cc3nc(C4CCN(C(=O)OC(C)(C)C)CC4)c(C(=O)Nc4ccc(C)cc4C)cn3n2)cc1	21µM*	/	/	/	18µM*
Cc1c(NC(=O)c2ccccc2)cc(C(C)C)c(O)c1S(=O)(=O)c1ccc(Cl)cc1	?	/	/	/	21µM*
Cc1c(NC(=O)Nc2ccc([N+](=O)[O-])cc2)c(=O)n(-c2ccccc2)n1C	21µM*	19%	8%	30	?
CC(C)C[C@@H](CN=[N+]=[N-])N1CCN(CCc2ccccc2)CCC1=O	13µM*	/	/	/	?
COc1ccccc1Nc1nc(-c2cccc([N+](=O)[O-])c2)nc2ccccc12	18µM*	-6%	10%	5	23µM*
CCCCCCCCCCCCCCCC[n+]1ccc(C(N)=O)cc1	2.9µM*	-4%	-6%	-103*	4.6µM*
CSc1ccc(Cl)c(C(=O)N(C)CC(=O)Nc2ccc(N3CCOCC3)cc2)c1	-20%	6%	4%	-9	-23%
CC(Cl)C(=O)Nc1ccccc1C#N (stereo not drawn)	-14%	7%	7%	0	-5%
NC(=O)CSc1nnc(NC(=O)C2CC(=O)N(c3ccc(F)cc3)C2)s1 (stereo not drawn)	21µM*	6%	-2%	0	-2%
COC[C@H]1CCCN1c1ccc2c(c1)O[C@H](COCc1ccccc1)CN([C@H](C)c1ccccc1)S2(=O)=O	18µM*	3%	-1%	49	?
COc1ccc(CN2CCCC(C(=O)N3CCCCC3)C2)cc1OC (stereo not drawn)	-3%	19%	7%	-3	-4%
CCCn1c(SC(C)C(=O)NCC2CCCO2)nc2sc3c(c2c1=O)CCC3 (stereo not drawn)	?	-6%	-2%	-14	?
O=C(NN1CCOCC1)c1cn(-c2ccccc2)nc1-c1cccs1	-21%	-3%	?	-25	?
Cc1ccc(-n2[nH]c(C)c(/C=N/Nc3ccc([N+](=O)[O-])cc3[N+](=O)[O-])c2=O)cc1	15µM*	?	23µM*	-3	21µM*
O=C1c2cccc3cccc(c23)C(=O)N1Cc1cccnc1	?	2%	4%	24	1%
CCc1nc2ccccc2[nH]1	-2%	4%	12%	-10	-9%
Cc1ccc(NC(=O)CS(=O)(=O)c2c[nH]c3ccccc23)c(C)c1	-17%	-15%	-6%	-13	5%
Cc1ccc(NC(=O)Nc2ccc(C(=O)N3CCOCC3)cc2)cc1	?	18%	3%	-10	-2%
Fc1cccc(Cl)c1CSc1nnc(COc2cccc3cccnc23)o1	-26%	-22%	2%	-51*	-22%
O=C(CCN1CCN(c2ccccc2)CC1)N/N=C/c1ccccc1OC(F)F	-26%	-21%	?	19	4%
SMILES	TDP1 cell noCPT	HT1080-NT tox	HT1080 IDH1KD tx	IL-1B inflam inh	DT40 TDP1 CPT
COc1cc(C2C3=C(COC3=O)Oc3cc4c(cc32)OCO4)ccc1OC(C)=O (stereo not drawn)	1.8µM*	?	5.8µM*	22	1.6µM*
Cc1cc(/C=C2\C(=O)NN(c3ccccc3)C2=O)c(C)n1-c1ccccc1O	15µM*	-5%	-21%	0	?
COc1ccccc1OCCOc1ccc(/C=C2\C(=N)N3N=C(S(C)(=O)=O)SC3=NC2=O)cc1	23µM*	-8%	0%	-17	?
OC(c1ccc2c(c1)CN(Cc1ccc3nsnc3c1)CCO2)C1CCCCC1 (stereo not drawn)	-4%	/	/	/	5%
N[C@H]1CONC1=O	14%	-18%	0%	-6	4%
CCn1c(C)nc2cc(C(=O)N/N=C/c3cccc(O)c3O)ccc21	9.2µM*	?	?	108	15µM*
COc1ccc2c(-c3ccc(OCCN4CCOCC4)cc3)c(-c3ccccc3OC)sc2c1	21µM*	-18%	-18%	-4	21µM*
COc1ccc(CN2C(=O)CN(S(C)(=O)=O)CC2(C)C(=O)Nc2c(C)cccc2C)cc1OC (stereo not drawn)	4%	-3%	17%	-10	4%
COc1ccc(C(=O)Nc2ccc(N3CCN(C(=O)c4ccccc4)CC3)cc2)cc1[N+](=O)[O-]	?	-8%	-16%	?	15µM*
COc1ccc(CCn2c(=S)[nH]c3cc(C(=O)N4CCOCC4)ccc3c2=O)cc1OC	18µM*	-19%	-15%	42	?
Cc1ccc(Cl)cc1-n1ncc2c(NCCc3ccccc3)ncnc21	21µM*	/	/	/	16µM*
COc1ccc(N(CCOc2ccccc2)S(=O)(=O)c2ccccc2)cc1	16µM*	-6%	-12%	-5	?
Cc1cc(F)ccc1S(=O)(=O)Nc1ccccc1C(=O)NC1CCN(Cc2ccccc2)CC1	?	-16%	-25%	-15	?
CN(C)/C(=N\S(=O)(=O)c1ccc(Br)cc1)c1ccccc1	-9%	2%	-5%	1	-18%
COC(=O)/C=C/COc1ccccc1[N+](=O)[O-]	13µM*	-8%	-15%	1	9.2µM*
CCn1cc(C(=O)OCC(=O)Nc2ccc(C)c(Cl)c2)c(=O)c2ccc(C)nc21	-5%	/	/	/	-21%
CC(C)CNC(=O)C1(C)CCCN1C(=O)Cc1cccc2ccccc12 (stereo not drawn)	8.2µM*	-1%	-1%	35	9.2µM*
C[C@@H]1CN([C@@H](C)CO)C(=O)c2cc(N(C)C)ccc2O[C@@H](C)CCCCO[C@@H]1CN(C)S(=O)(=O)c1cccs1	16µM*	-7%	-12%	26	18µM*
CC(=O)N1c2ccc(S(=O)(=O)NCCC(=O)Nc3ccc(F)cc3C)cc2CC1C (stereo not drawn)	-4%	-11%	0%	43	-17%
CN(C)S(=O)(=O)c1cccc(NC(=O)CC23CC4CC(CC(C4)C2)C3)c1	21µM*	-8%	-14%	3	23µM*
CCOc1cc2[nH]c(=S)n(CCN3CCCCC3CC)c(=O)c2cc1OCC (stereo not drawn)	16µM*	1%	-11%	-24	?
Clc1ccc(Cn2ncc3c(N4CCCCC4)ncnc32)c(Cl)c1	12µM*	8%	6%	-7	23µM*
OC[C@@H]1CN(Cc2ccc(Cl)cc2)C[C@H](n2cnc3c(NCc4ccco4)ncnc32)O1	-27%	9%	14%	25	?
